Bioassay records (PubChem)
Compounds with a hit are over-represented: about 4% of the library has one in this group of screens.
EWS-Fli block = EWS/Fli transcriptional activity inhibition. A673 NR0B1-luciferase reporter, viability-normalised. inhibition, % at 12.6 µM. 350,000 compounds, 0.67% hits;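 active means mean inhibition of at least 50% after viability correction, with every replicate also passing that limit; inconclusive means mean reaches 50% but only one of two replicates passes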;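 further: firefly luciferase signal divided by Alamar Blue viability fluorescence both relative to DMSO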
MITF TRPM1 HTS = MITF TRPM1 promoter activation in melanoma cells; SK-MEL-5 TRPM1-promoter luciferase, 24 h; % of positive control, neutral wells = 0; activation, % at 12.5 µM; 300,000 compounds, 0.75% hits; AID 588334;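 active means mean activation of at least 80% with every replicate also reaching 80%; inconclusive means mean reaches 80% but some replicate falls short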;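 further: 0% = neutral control wells and 100% = parthenolide positive control wells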
Wnt bcat act = activators of Wnt/beta-catenin signaling. activation, % at 9.35 µM. 300,000 compounds, 1.2% hits. AID 743398. Wnt/beta-catenin reporter cell assay, activator, plate reader; in the data active means activation above about 30%, passing the limit was not always enough; inconclusive means no clear call, values can overlap the other calls;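 further: 0% = neutral control wells and 100% = positive control wells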
PAX8 reporter = inhibitors of PAX8 transcriptional activity in RMG-I cells; RMG-I TPO-luciferase reporter, SteadyGlo, 24 h; inhibition, % at 12.6 µM; 360,000 compounds, 1.2% hits; AID 652154;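 active means mean replicate inhibition at least 60% with every replicate also reaching 60%; inconclusive means only one of the two criteria is met; inactive means mean below 60% and not all replicates reaching 60%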;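 further: luciferase light reporting Pax8 driven TPO promoter activity; plate controls were median of neutral control wells for no effect and mitoxantrone controls for full effect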
esBAF inh = SWI/SNF esBAF complex inhibition; 350,000 compounds, 2% hits; mouse ES cells, Bmi1-luciferase knock-in reporter, 24 h; 100% = twice the neutral-well signal; reporter increase, % at 12.5 µM; in the data active means activation above about 40%; inconclusive means no clear call, values can overlap the other calls;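 further: 0% = median of the plate's neutral control wells and 100% = double that signal; a rise in the Bmi1 reporter signal indicates esBAF inhibition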
TRPM1 prom inh = reduces MITF-dependent TRPM1 promoter luciferase signal; SK-MEL-5 TRPM1 promoter luciferase, 24 h; inhibition, % at 12.5 µM; 330,000 compounds, 0.83% hits;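 active means mean inhibition across replicates of 60% or more, whatever share of single replicates reaches that level; inconclusive means some that reach 60%, reason not given; inactive means mean inhibition across replicates below 60%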
* hit, by the source's call; ? = inconclusive; . = no result shown.

SMILES	EWS-Fli block	MITF TRPM1 HTS	Wnt bcat act	PAX8 reporter	esBAF inh	TRPM1 prom inh
CO[C@H]1CN(C)C(=O)c2ccc(NC(=O)C3CC3)cc2OC[C@H](C)N(C(=O)CN(C)C)C[C@H]1C	0	.	.	-8	7	.
CN(CC(=O)Nc1ccc(F)cc1)C(=O)COC(=O)c1cccc(N(C)C)c1	-71	.	41*	-78	48*	.
CN(C)c1ccc(/C=C/c2nc3ccccc3c(=O)n2CCO)cc1	-32	7	1	-43	6	-8
C[C@@H]1CCCCO[C@H](CN(C)C(=O)c2ccccc2)[C@H](C)CN([C@H](C)CO)C(=O)c2cc(NC(=O)c3ccccc3)ccc2O1	.	.	.	11	.	.
COc1ccc(-c2ccc3c(c2)O[C@H](CN(C)C)[C@H](C)CN([C@H](C)CO)S3(=O)=O)cc1	-7	.	.	.	-4	.
Cc1ccccc1-c1ccc2c(c1)O[C@@H](CN(C)C(=O)Nc1ccc(F)cc1)[C@@H](C)CN([C@@H](C)CO)S2(=O)=O	6	.	.	2	5	.
N/C(=N\OC(=O)c1cccc2ccccc12)c1cccnc1	-57	35	45*	-73	44*	-33
CC1C=NC(S(=O)(=O)N2CC[C@@H]3[C@@H](CO)N(C)c4ccc(-c5ccccc5)cc4[C@@H]32)=N1 (stereo partly drawn)	-1	.	.	4	0	.
CC(=O)NCCC1CCCCN1Cc1nc(Cc2cccc(C(F)(F)F)c2)no1 (stereo not drawn)	6	-8	-2	-2	.	8
CC(=O)Nc1nc2ccccc2[nH]1	11	-5	0	1	.	5
O=C(Nc1cccc(F)c1)Nc1cccc(Cl)c1	-91	60	24	-31	55*	-60
CCOc1ccc(CCN2C(=S)N([C@@H](Cc3ccc(O)cc3)CN3CCC[C@@H]3CN3C(=S)NC[C@@H]3CC(C)C)C[C@@H]2Cc2ccc(O)cc2)cc1	34	.	-12	98*	-24	.
Cc1ccc(-n2c(C)cc(C(=O)CSc3nnnn3C)c2C)cc1	.	45	63*	-143	27	-42
Cc1ccc(S(=O)(=O)N(C)C[C@@H]2Oc3cc(Br)ccc3S(=O)(=O)N([C@H](C)CO)C[C@@H]2C)cc1	-3	.	.	7	0	.
O=S(=O)(/C=C/C=C/S(=O)(=O)c1ccccc1)c1ccccc1	65*	.	-6	117*	.	111*
OC(c1ccc(F)c(F)c1)c1nc(-c2ccc3ccccc3c2)cs1 (stereo not drawn)	-45	.	-3	-100	68*	.
Cc1nc(-c2ccccc2)nc2[nH]c(=O)n(-c3ccccc3)c(=O)c12	.	.	?	-58	43*	-34
Cc1nc(N2CCOCC2)c2cc(-c3ccccc3)sc2n1	.	46	.	.	16	-44
Oc1c(Br)cc(/C=N/Nc2ccc(Cl)nn2)cc1Br	6	0	1	0	1	2
C[C@@H]1CN([C@H](C)CO)S(=O)(=O)c2ccc(/C=C/c3ccccc3)cc2O[C@H]1CN(C)Cc1cccnc1	25	.	.	56	.	.
CCc1ccc(C(=O)Nc2cc3c(cc2Cl)OCCCO3)cc1	.	109*	.	.	69*	-97
COC(=O)c1ccc(-c2ccc(F)cc2)nc1C	.	105*	28	-113	38	-90
O=C(NN1C(=O)C2C3c4ccccc4C(c4ccccc43)C2C1=O)C1CC1 (stereo not drawn)	7	-5	51*	-4	.	4
Cc1ccc(C(=O)CC(SCC(=O)O)c2ccc([N+](=O)[O-])cc2)cc1 (stereo not drawn)	-18	14	90*	-7	.	-9
CN(C)c1ccc(C=Cc2cnccn2)cc1	-32	27	2	-133	-20	-26
SMILES	EWS-Fli block	MITF TRPM1 HTS	Wnt bcat act	PAX8 reporter	esBAF inh	TRPM1 prom inh
Cc1nc2c(=O)n(C)c(=O)n(C)c2nc1Cl	59*	-43	-3	111*	.	43
O=[N+]([O-])c1ccccc1NCCOc1ccccc1	.	65	67*	-168	.	-68
CNC[C@@H]1Oc2ccc(NC(=O)NC(C)C)cc2CC(=O)N([C@@H](C)CO)C[C@@H]1C	-1	.	.	92*	5	.
O=[N+]([O-])c1ccccc1OCCOc1ccccc1[N+](=O)[O-]	-70	.	19	-82	.	-60
CN1C(=O)c2cc(NC(=O)c3cccc(F)c3)ccc2OC[C@@H]2O[C@H](CC(=O)O)CC[C@@H]21	-8	.	.	19	-1	.
Cc1ccc(N=Cc2nc(-c3ccc(C)cc3)oc2O)cc1	-17	16	0	-4	.	-11
COC(=O)c1ccccc1NC(=O)Nc1ccc(Br)cn1	-26	4	3	-23	.	-1
CCCC#Cc1ccc2c(c1)O[C@@H](CN(C)C(=O)c1ccccn1)[C@@H](C)CN([C@H](C)CO)S2(=O)=O	-3	.	.	.	-5	.
Cc1ccccc1NC(=O)c1nnn(-c2ccc3c(c2)OCCO3)c1N	.	86*	36*	-179	.	-80
C/C(=N\OC(=O)c1ccc(F)cc1)c1sc(-c2ccc(Cl)cc2)nc1C	-128	72	51*	-85	?	-63
Cc1ccc2[nH]c(C)c(/C=N/Nc3nc4ccccc4s3)c2c1	.	.	8	-101	6	17
Cc1ccnc(NC(=O)c2ccc(Br)s2)c1	-76	50	35*	-106	0	-53
CCOc1ccc(CCN2C(=S)N([C@@H](Cc3ccc(O)cc3)CN3CCCC3CN3C(=S)NC[C@@H]3Cc3ccc(O)cc3)C[C@@H]2CC(C)C)cc1 (stereo partly drawn)	27	-29	-24	54	-1	29
S=C(c1ccc(-c2cccc(Cl)c2)o1)N1CCCCC1	-33	93*	40*	-145	.	-88
CCC1(c2ccc(F)cc2)NC(=O)N(CC(=O)NC2CC2)C1=O (stereo not drawn)	8	0	31*	7	.	1
N#Cc1c([N+](=O)[O-])cc([N+](=O)[O-])cc1S(=O)(=O)Cc1ccccc1	?	-92	-24	101*	-45	93*
COc1ccc(NC(=O)NC(=O)c2ccccc2)cc1	-100	.	52*	-77	37	-61
CCN1[C@H](C(=O)OC)[C@@H](CO)[C@@H]2Cn3c(ccc(-c4cccc(OC)c4)c3=O)[C@@H]21	7	.	.	-5	-5	.
COc1ccc(OCCSc2ncccn2)cc1	.	38	.	.	?	-44
O=C1NC(=O)C2(CCc3ccccc32)N1 (stereo not drawn)	.	3	0	.	-8	0
CCCCCCC(=O)c1c(C)[nH]c(C(=O)OCC)c1C	.	.	.	.	55*	-16
CN(C)c1ccc(NC(=O)Cn2cc3c(n2)CCCC3)cc1	-57	3	7	-28	44*	-9
COCC(=O)NC[C@H]1N[C@H](CO)[C@H]1c1ccc(C2=CCCC2)cc1	2	.	.	-11	-4	.
